Results filed as inconclusive are left out. The source made the active and inactive calls. Unless noted, calls follow the shape of the dose curve; as a rule, active = well fitted curve in the direction sought with a large enough effect; inconclusive = small, poorly fitted or top-dose-only effect, or another doubt; inactive = no such curve, though single readings can be large; an effect the other way counts as inactive or inconclusive.
How the values were obtained:
[1] = AP1 Signaling Pathway (AID 357; active = well fitted curve in either direction with a large enough effect, not every such curve was filed as active;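 also: ME-180 reporter cells stimulated with EGF at its EC50 level; % is scaled to controls: 0 for no effect and ±100 for the full control effect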); details: ME-180 AP-1-bla reporter, EGF-induced, beta-lactamase ratio, 5 h; at 38 µM (top of the series)
Outline: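 AP-1-bla ME-180 cells, Opti-MEM + 0.5% dialyzed FBS, plated overnight 37 °C. Cpd titration + EC50 EGF, 5 h 37 °C. CCF4 2.5 h RT; ex 405, em 460/530 ratio → %activity, AC50.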

[2] = NFAT Signaling Pathway (AID 444; active = well fitted curve in either direction with a large enough effect, not every such curve was filed as active;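 also: carbachol stimulus at about its EC50 of 1 µM final; % is scaled to controls: 0 for no effect and ±100 for the full control effect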); details: Jurkat NFAT-bla M1, carbachol, beta-lactamase ratio, 5 h; at 38 µM (top of the series)
Outline: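 Jurkat cells with NFAT-driven β-lactamase reporter and co-expressed M1 receptor, stimulated with carbachol (final 1 uM, ~EC50), compound titration, 5 h at 37 °C. CCF4 loaded 1 h at RT; 460/530 nm ratio gave %activity and AC50.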

[3] = Stat Signaling Pathway (AID 446; active = well fitted curve in either direction with a large enough effect, not every such curve was filed as active;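 also: ME-180 cervical cancer cells given 40 pM IL-6 alongside compound; SIE-controlled beta-lactamase reporter measured as 460/530 nm FRET emission ratio; % is scaled to controls: 0 for no effect and ±100 for the full control effect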); details: ME-180 (cervical carcinoma) SIE beta-lactamase reporter, IL-6 stimulated, 5 h; at 38 µM (top of the series)
Outline: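 Emission at 460 and 530 nm (excitation 405 nm) reports SIE-controlled beta-lactamase in ME-180 cells. Cells received compound with 40 pM IL-6 for 5 hrs at 37 C; data scaled between 300 pM IL-6 and 125 nM JAK-inhibitor controls.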

[4] = biological target: Glucocorticoid receptor (Homo sapiens) (UniProt P04150); experiment: GR-GFP Redistribution (AID 450;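 active = compounds whose dose series gives a full or clear partial fitted curve of increased nuclear translocation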; also: potency is read from the fitted curve at half-maximal effect); details: U2OS GR-GFP nuclear translocation, laser cytometry, 2 h
[5] = biological target: Glucocorticoid receptor (Homo sapiens) (UniProt P04150); experiment: GR-EFC Redistribution (AID 451; calls by dose curve; also: potency is read from the fitted curve at half-maximal effect); details: CHO-K1 GR-EFC translocation, beta-gal luminescence, 2 h
Outline: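 CHO-K1 cells expressing nuclear EA and GR-ED fragments of b-gal; compounds titrated up to 46 uM final, 2 h at 37 C. GR nuclear translocation read as complemented b-gal luminescence after 1 h RT detection.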

[6] = biological target: Mitogen-activated protein kinase 10 (Mus musculus) (UniProt Q61831); experiment: JNK3 AlphaScreen Assay (AID 530; active = well fitted curve in either direction with a large enough effect, not every such curve was filed as active;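 also: kinase came from lysate of stimulated human HepG2 cells; signal reports phosphorylation of biotinylated GST-cJun 1-79 at Ser73 with 10 µM ATP; % is scaled to controls: 0 for no effect and ±100 for the full control effect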)
Outline: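 HepG2 lysate (IL-1b/TNFa pre-activated) + biotin-GST-cJun 1-79 + anti-pSer73 cJun; cpd titration, 15 min RT; ATP 10 uM start; Tris pH 7.6, MgCl2, DTT, vanadate; beads in EDTA buffer; AlphaScreen.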

[7] = biological target: 3',5'-cyclic-AMP phosphodiesterase 4B (Homo sapiens) (UniProt Q07343); experiment: qHTS Assay for Inhibitors of PDE-IV (AID 607; active = well fitted activation curve with a large enough effect in the main read-out, with a control signal flat, not every such curve was filed as active; also: % of control where 0% means no effect)
Outline: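 The readout is membrane depolarisation from a cAMP-sensing CNG channel, detected with a potential dye at ex 535/em 590. Cells were HEK293-derived (endogenous PDE-IV) at 1000 cells/well, titrated up to 22.9 uM final.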

[8] = biological target: DNA dC->dU-editing enzyme APOBEC-3G (Homo sapiens) (UniProt Q9HC16); experiment: qHTS for inhibitors of Vif-A3G interactions: Validation (AID 588379); also: 0% is about no effect
Outline: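 Yellow fluorescence (Ex 488, Em 500-530) of Vif-coexpressing HeLa A3G-eYFP cells, scanned by Acumen cytometer, reports blocked A3G degradation. Cells plated at 700/well overnight at 37 deg C before compound addition, then a further overnight compound incubation at 37 deg C.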

[9] = tested on: Zika virus NS2B-NS3 protease; experiment: Primary screen GU AMC qHTS for Zika virus inhibitors (AID 1347154);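 also: 0% = no-inhibitor control and -100% = no-enzyme control; nearly all actives have a fitted effect of over 70% in size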
Outline: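 Unlinked Zika NS2B hydrophilic domain–NS3 protease complex at 25 nM in 10 mM Tris-HCl pH 8.0, 0.01% Tween 20, with an AMC peptide substrate. Fluorescence change (340/450 nm) over 15 min at room temperature, normalized to controls, fitted to 4-parameter Hill.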

[10] = biological target: Cytochrome P450 3A4 (Homo sapiens) (UniProt P08684); experiment: qHTS Assay for Inhibitors and Substrates of Cytochrome P450 3A4 (AID 884); also: % is scaled to controls: 0 for no effect and ±100 for the full control effect; nearly all actives have a fitted effect of over 50% in size
Outline: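 Luminescent readout of luciferin produced by CYP3A4 (20 nM) dealkylation of Luciferin-PPXE, 25 uM (its KM). NADPH-driven reaction ran 60 min at RT after 10 min compound preincubation; data scaled to 57 uM ketoconazole as 100% inhibition.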

[11] = NCATS anti-infectives library activity on HEK293 viability as a counter-qHTS vs the C. elegans viability qHTS (AID 1745854); also: % is scaled to controls: 0 for no effect and ±100 for the full control effect
Outline: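 CellTiter-Glo luminescence, read on a CCD imager, scored viability of HEK293 cells after 24 hr compound exposure at 37C. Library tested in several concentrations, 1:5 steps, up to 41.7 uM; digitonin served as control.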

[12] = biological target: Guanine nucleotide-binding protein G(i) subunit alpha-1 (Homo sapiens) (UniProt P63096); experiment: qHTS Assay for Inhibitors of RGS12 GoLoco Motif Activity (Green Fluorophore) (AID 879);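 also: 0% = labeled peptide with Gαi1 and full inhibition = labeled peptide alone without protein; negative values mean loss of peptide binding seen as reduced polarization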
Outline: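 A drop in FITC polarization marked displacement of the FITC-tagged RGS12 GoLoco peptide (10 nM) from Gαi1 (50 nM). Compounds were incubated 10 min at room temperature in Tris pH 7.5 buffer containing 150 mM NaCl, 0.1 mM GDP and 0.05% NP40; unlabeled peptide titration served as control.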

[13] = qHTS Assay for Identification of Small Molecule Agonists for Thrombopoietin (TPO) Signaling Pathway (AID 917); also: % is scaled to controls: 0 for no effect and ±100 for the full control effect
Outline: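 Luciferase reporter (Glycoprotein IIb promoter) in IL-3-deprived Ba/F3 cells carrying human TPO receptor; compounds co-added with 26 pM TPO, incubated 24 h, 37 C. Steadylite luminescence measured after 10 min.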

[14] = biological target: Pyruvate kinase (Leishmania mexicana) (UniProt Q27686); experiment: qHTS Validation Assay for Inhibitors of Leishmania Mexicana Pyruvate Kinase (AID 945);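 also: 0% = DMSO only neutral control wells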
Outline: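 Read-out: luminescence from PKLight stop/detection reagent, data normalized to DMSO. Reaction: 0.2 nM E451W LmPYK, 0.5 mM PEP, 0.1 mM ADP, pH 7.2, 1 h room temperature.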

[15] = biological target: Pyruvate kinase PKM (Homo sapiens) (UniProt P14618); experiment: qHTS Assay for Activators of Human Muscle Pyruvate Kinase (AID 954; active = well fitted curve in the direction sought with a large enough effect, not every such curve was filed as active;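 also: 0% = uninhibited enzyme and -100% = no enzyme or full thiadiazolimine inhibition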)
Outline: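 PKM2, human, >95% pure, 0.1 nM; PEP 0.5 mM (Km), ADP 0.1 mM; 50 mM imidazole pH 7.2, 50 mM KCl, 0.01% Tween 20, 0.05% BSA; 1 h RT; luciferase luminescence readout.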

[16] = biological target: Alpha-galactosidase A (Homo sapiens) (UniProt P06280); experiment: Counterscreen for Glucocerebrosidase Inhibitors: qHTS Assay for Human alpha-Galactosidase at pH 4.5 (AID 992); also: 0% is about no effect
Outline: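 Fluorogenic 4-MU alpha-D-galactoside (80 uM) hydrolysis, 2 nM enzyme, pH 4.5 citrate buffer + 0.005% Tween-20; 20 min RT; NaOH/glycine pH 10 stop; Ex365/Em440. Compounds titrated 0.7 nM–77 uM; Hill-equation AC50.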

[17] = biological target: alpha-glucosidase (Oryza sativa, rice) (UniProt Q653V4); experiment: Counterscreen for Glucocerebrosidase Inhibitors: qHTS Assay for Rice alpha-Glucosidase at pH 5.0 (AID 997);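 also: 0% = full activity with enzyme and -100% = basal without enzyme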
Outline: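 Endpoint fluorogenic assay at pH 5.0: compounds (0.7 nM to 77 uM) titrated against 4 nM rice enzyme and 400 uM 4-MU-alpha-glucoside for 20 min at room temperature; NaOH/glycine stop, read ex 365/em 440 nm, Hill-fitted AC50.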

[18] = biological target: Cytochrome P450 1A2 (Homo sapiens) (UniProt P05177); experiment: p450-cyp1a2 (AID 410; calls by dose curve;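 also: -100% = full effect of reference inhibitor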)
Outline: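 20nM CYP1A2, 100uM Luciferin-ME (=Km), 100mM KPO4; cpd 10 min RT; +NADPH regen, 60 min RT; stop/detect 20 min; luminescence. Normalized to furafylline 57 uM = full inhibition.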

[19] = biological target: Cytochrome P450 2C9 (Homo sapiens) (UniProt P11712); experiment: qHTS Assay for Inhibitors and Substrates of Cytochrome P450 2C9 (AID 883); also: potency is read from the fitted curve at half-maximal effect; nearly all actives have a fitted effect of over 60% in size
Outline: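 Human CYP2C9 (10nM) with Luciferin-H at 100uM (its KM) in 25mM KPO4; compound preincubated 10 min at 37C, then NADPH regeneration for 60 min at 37C. Luciferin read by luminescence after detection reagent; normalized to 57uM sulphaphenazole as full inhibition.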

[20] = biological target: Cytochrome P450 2C19 (Homo sapiens) (UniProt P33261); experiment: qHTS Assay for Inhibitors and Substrates of Cytochrome P450 2C19 (AID 899); also: potency is read from the fitted curve at half-maximal effect; nearly all actives have a fitted effect of over 60% in size
Outline: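 5 nM human CYP2C19 with 10uM Luciferin-H EGE (at KM) in 50mM KPO4, compound preincubated 10 min at 37C, then NADPH regeneration for 60 min at 37C. Luciferin read by luminescence after detection reagent; normalized to 57uM ketoconazole as full inhibition.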

[21] = biological target: Cytochrome P450 2D6 (Homo sapiens) (UniProt P10635); experiment: Cytochrome P450 family 2 subfamily D member 6 (CYP2D6) small molecule antagonists: luciferase biochemical (cell-free) qHTS assay (AID 1645840; active = well fitted curve in the direction sought with a large enough effect in the repeat runs; an effect the other way counts as inactive or inconclusive; also: % is scaled to controls: 0 for no effect and ±100 for the full control effect; nearly all actives have a fitted effect of over 55% in size)
Outline: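 P450-Glo CYP2D6 system: proluciferin substrate converted by enzyme to luciferin, read by luminescence proportional to activity. Enzyme-substrate mix with compound 10 min at room temperature, then NADPH regeneration 1 h before detection reagent.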

[22] = biological target: Cytochrome P450 2C9 (Homo sapiens) (UniProt P11712); experiment: Cytochrome P450 family 2 subfamily C member 9 (CYP2C9) small molecule antagonists: luciferase biochemical (cell-free) qHTS assay (AID 1645842; active = well fitted curve in the direction sought with a large enough effect in the repeat runs; an effect the other way counts as inactive or inconclusive; also: % is scaled to controls: 0 for no effect and ±100 for the full control effect; nearly all actives have a fitted effect of over 55% in size)
Outline: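 P450-Glo CYP2C9 system: proluciferin substrate with enzyme in mix containing 0.4% BSA, 10 min at room temperature, then NADPH regeneration solution added and incubated 1 h at 37C. Detection reagent stopped reaction; luminescence read after 20 min as RLU.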

[23] = biological target: Rap guanine nucleotide exchange factor 3 (Homo sapiens) (UniProt O95398); experiment: Confirmatory qHTS for antagonist of cAMP-regulated guanine nucleotide exchange factor 3 (EPAC1) (AID 1645880);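 also: plate controls were DMSO only for no effect and full effect of the ATA control for full effect; nearly all actives have a fitted effect of over 55% in size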
Outline: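 Released BODIPY-GDP fluoresces less than Rap1-bound BODIPY-GDP; the signal is followed at 480/540 nm at 5-min intervals over 30 min, after 5 min at room temperature. Reactions contain 100 nM EPAC1, 250 nM RAP1B-BODIPY-GDP and 50 uM GDP; results are normalized to ATA and DMSO.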

[24] = biological target: Rap guanine nucleotide exchange factor 3 (Homo sapiens) (UniProt O95398); experiment: Confirmatory qHTS for agonist of cAMP-regulated guanine nucleotide exchange factor 3 (EPAC1) (AID 1645881);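 also: EPAC1 catalysed release of BODIPY-GDP from Rap1B seen as fluorescence loss; 100% = effect of cAMP agonist control; nearly all actives have a fitted effect of over 75% in size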
[25] = biological target: Rap guanine nucleotide exchange factor 4 (Homo sapiens) (UniProt Q8WZA2); experiment: Confirmatory qHTS for agonist of cAMP-regulated guanine nucleotide exchange factor 4 (EPAC2) (AID 1645884);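 also: nucleotide exchange releases bodipy-GDP from Rap1 and this lowers its fluorescence; % is scaled to controls: 0 for no effect and ±100 for the full control effect; nearly all actives have a fitted effect of over 65% in size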
[26] = biological target: Rap guanine nucleotide exchange factor 4 (Homo sapiens) (UniProt Q8WZA2); experiment: Confirmatory qHTS for antagonist of cAMP-regulated guanine nucleotide exchange factor 4 (EPAC2) (AID 1645885); also: % is scaled to controls: 0 for no effect and ±100 for the full control effect; nearly all actives have a fitted effect of over 25% in size

Sequence of DNA dC->dU-editing enzyme APOBEC-3G (Homo sapiens) (Q9HC16 whole entry, looked up): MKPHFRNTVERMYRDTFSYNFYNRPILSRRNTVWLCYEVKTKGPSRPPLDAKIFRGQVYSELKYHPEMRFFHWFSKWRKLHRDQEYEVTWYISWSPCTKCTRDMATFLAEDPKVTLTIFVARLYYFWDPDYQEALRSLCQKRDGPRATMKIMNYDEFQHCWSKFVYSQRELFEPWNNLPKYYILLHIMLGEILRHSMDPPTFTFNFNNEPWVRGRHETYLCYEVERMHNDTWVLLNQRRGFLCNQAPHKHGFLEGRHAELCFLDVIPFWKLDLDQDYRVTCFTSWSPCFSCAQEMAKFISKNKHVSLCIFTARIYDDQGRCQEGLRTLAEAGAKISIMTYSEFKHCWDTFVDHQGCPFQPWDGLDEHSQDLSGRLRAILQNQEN
Sequence of 3',5'-cyclic-AMP phosphodiesterase 4B (Homo sapiens) (Q07343 whole entry, looked up): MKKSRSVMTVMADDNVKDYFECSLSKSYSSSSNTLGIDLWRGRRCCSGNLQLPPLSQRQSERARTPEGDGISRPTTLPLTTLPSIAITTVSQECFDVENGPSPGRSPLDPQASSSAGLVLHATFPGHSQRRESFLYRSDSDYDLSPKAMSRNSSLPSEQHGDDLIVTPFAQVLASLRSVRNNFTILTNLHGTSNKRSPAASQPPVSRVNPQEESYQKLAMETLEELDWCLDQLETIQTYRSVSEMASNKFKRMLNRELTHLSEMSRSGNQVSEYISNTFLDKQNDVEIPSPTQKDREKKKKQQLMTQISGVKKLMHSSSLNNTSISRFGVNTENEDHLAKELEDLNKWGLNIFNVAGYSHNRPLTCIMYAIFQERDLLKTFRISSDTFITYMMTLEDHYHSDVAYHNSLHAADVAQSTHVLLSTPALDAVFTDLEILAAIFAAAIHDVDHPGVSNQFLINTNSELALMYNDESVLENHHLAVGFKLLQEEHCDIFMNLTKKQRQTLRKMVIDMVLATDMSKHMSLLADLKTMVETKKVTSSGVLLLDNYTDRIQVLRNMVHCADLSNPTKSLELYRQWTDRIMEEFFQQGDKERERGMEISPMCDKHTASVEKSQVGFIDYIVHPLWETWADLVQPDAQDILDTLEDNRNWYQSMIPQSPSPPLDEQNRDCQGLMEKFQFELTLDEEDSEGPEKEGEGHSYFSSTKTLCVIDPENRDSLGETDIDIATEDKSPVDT
Sequence of Glucocorticoid receptor (Homo sapiens) (P04150 whole entry, looked up, the tested form may be a part): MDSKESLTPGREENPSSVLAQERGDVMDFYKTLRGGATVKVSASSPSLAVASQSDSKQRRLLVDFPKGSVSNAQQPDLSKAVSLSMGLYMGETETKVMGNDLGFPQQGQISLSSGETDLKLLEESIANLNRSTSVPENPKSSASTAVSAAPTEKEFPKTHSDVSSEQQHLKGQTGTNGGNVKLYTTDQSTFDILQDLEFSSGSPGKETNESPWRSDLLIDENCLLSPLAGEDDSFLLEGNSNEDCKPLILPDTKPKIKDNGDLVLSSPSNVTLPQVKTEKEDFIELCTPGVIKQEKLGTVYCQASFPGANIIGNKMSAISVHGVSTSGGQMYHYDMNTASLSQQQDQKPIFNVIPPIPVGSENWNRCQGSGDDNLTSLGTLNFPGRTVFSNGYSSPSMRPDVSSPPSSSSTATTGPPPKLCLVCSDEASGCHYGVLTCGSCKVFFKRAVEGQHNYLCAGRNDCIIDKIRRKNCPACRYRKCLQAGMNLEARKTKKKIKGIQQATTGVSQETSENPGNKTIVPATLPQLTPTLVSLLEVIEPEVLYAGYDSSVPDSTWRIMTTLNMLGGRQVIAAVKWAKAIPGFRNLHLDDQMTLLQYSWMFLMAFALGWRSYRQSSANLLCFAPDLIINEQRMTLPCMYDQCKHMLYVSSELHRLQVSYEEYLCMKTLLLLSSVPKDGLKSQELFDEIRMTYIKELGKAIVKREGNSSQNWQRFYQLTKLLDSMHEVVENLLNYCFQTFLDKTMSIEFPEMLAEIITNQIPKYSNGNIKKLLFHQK
Sequence of Rap guanine nucleotide exchange factor 3 (Homo sapiens) (O95398 whole entry, looked up): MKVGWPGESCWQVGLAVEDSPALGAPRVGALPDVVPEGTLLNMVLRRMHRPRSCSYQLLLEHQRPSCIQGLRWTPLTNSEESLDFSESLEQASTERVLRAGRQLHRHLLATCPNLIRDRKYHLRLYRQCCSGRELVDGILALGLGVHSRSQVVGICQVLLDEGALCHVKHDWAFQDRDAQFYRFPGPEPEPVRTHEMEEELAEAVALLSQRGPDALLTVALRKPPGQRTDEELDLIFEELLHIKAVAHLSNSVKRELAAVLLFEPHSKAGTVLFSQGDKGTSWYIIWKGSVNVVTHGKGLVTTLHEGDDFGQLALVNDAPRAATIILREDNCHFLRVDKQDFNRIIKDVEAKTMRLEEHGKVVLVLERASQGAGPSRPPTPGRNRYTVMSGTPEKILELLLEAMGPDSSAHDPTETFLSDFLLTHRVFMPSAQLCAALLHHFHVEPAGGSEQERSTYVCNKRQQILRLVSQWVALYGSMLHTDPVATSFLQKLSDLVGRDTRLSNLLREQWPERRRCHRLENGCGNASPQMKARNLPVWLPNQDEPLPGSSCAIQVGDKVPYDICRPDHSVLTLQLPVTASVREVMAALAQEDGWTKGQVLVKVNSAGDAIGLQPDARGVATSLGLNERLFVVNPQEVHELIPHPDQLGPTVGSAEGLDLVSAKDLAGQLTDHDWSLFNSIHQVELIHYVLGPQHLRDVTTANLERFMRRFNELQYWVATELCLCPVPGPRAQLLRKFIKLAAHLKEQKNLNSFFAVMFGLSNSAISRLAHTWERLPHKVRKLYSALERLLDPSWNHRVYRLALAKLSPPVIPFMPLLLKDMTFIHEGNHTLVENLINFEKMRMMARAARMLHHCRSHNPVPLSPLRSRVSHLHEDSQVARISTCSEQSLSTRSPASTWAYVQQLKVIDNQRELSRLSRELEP
Sequence of Cytochrome P450 2C9 (Homo sapiens) (P11712 whole entry, looked up): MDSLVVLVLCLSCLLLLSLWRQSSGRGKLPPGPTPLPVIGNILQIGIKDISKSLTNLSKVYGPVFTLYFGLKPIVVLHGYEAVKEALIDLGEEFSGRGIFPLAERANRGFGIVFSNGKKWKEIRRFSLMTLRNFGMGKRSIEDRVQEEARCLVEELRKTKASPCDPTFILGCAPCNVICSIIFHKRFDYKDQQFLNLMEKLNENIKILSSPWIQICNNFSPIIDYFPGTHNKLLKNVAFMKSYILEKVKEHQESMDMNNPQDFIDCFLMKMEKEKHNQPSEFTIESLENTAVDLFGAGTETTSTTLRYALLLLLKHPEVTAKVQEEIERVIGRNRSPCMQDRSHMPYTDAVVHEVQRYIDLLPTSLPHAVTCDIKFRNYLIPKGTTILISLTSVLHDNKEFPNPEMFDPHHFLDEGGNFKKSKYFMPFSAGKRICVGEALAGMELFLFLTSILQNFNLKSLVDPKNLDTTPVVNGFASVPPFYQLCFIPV
Sequence of Rap guanine nucleotide exchange factor 4 (Homo sapiens) (Q8WZA2 whole entry, looked up): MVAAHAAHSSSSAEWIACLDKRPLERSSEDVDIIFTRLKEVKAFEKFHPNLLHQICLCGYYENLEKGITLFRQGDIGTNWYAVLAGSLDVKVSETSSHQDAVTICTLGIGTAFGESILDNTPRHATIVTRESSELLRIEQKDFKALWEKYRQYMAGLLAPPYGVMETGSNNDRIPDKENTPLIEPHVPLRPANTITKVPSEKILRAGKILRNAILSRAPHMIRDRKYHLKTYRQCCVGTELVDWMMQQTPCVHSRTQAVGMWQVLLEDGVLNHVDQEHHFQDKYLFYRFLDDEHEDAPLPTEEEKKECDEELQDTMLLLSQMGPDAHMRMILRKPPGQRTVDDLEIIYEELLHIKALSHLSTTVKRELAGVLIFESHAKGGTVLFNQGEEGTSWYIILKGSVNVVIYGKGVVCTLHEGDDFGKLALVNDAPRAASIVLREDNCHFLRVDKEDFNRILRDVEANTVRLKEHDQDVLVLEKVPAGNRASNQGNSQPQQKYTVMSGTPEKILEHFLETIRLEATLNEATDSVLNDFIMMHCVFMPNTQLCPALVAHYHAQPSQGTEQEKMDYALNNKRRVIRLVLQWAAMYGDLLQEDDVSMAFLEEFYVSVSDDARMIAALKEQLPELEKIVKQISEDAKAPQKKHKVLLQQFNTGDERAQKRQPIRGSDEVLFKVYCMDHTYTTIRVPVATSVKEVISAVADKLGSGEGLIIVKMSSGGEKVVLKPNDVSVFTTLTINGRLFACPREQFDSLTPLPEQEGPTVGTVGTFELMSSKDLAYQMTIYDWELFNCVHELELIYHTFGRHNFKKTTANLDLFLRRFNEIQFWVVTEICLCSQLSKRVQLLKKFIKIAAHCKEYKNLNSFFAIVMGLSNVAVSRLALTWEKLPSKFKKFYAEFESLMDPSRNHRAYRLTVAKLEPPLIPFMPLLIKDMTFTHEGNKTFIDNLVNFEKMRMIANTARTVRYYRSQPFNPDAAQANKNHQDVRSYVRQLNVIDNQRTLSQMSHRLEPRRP
Sequence of Cytochrome P450 1A2 (Homo sapiens) (P05177 whole entry, looked up): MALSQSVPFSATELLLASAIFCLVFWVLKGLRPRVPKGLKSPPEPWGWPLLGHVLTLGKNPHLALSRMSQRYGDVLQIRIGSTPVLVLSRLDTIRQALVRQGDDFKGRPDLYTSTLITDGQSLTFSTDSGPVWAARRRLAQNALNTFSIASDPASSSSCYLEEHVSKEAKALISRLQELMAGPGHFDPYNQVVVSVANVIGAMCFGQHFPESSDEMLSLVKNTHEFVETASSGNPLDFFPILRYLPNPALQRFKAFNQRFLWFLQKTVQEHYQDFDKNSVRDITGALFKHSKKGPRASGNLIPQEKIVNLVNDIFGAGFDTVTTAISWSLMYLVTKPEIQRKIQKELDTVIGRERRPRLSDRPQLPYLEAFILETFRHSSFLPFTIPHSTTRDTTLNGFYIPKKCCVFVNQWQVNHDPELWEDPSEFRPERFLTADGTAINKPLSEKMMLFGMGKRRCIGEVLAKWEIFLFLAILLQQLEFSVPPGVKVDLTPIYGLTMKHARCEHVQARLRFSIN

COc1ccc2[nH]c(I)c(CCNC(C)=O)c2c1
inactive: activity change, negative = inhibition [1] -7.67% | activity change, negative = inhibition [2] -1.64% | activity, negative = inhibition [3] 3.36% | Potency [4] > 46 µM | Potency [5] > 46 µM | Potency [6] | Potency [7] | Potency [8] | Potency [9]

O=c1[nH]cnc2ccccc12
inactive: Potency [10] | Potency [9] | outcome [11]

O=C(NC[C@H]1CCCCN1)c1cc(OCC(F)(F)F)ccc1OCC(F)(F)F
inactive: activity change, negative = inhibition [1] 4.16% | activity change, negative = inhibition [2] -11% | activity, negative = inhibition [3] -13.8% | Potency [6] | Potency [7] | outcome [12] | Potency [13] | Potency [14] | outcome [15] | outcome [16] | outcome [17] | Potency [8] | Potency [9]

CN(CC[C@@H](Oc1ccc(-c2ccccc2)cc1)c1ccc(F)cc1)CC(=O)O
inactive: Potency [18] | Potency [4] > 46 µM | Potency [5] > 46 µM | Potency [6] | Potency [8] | Potency [9] | Potency [21] | Potency [22]
active: Potency [19] 2.51 µM | Potency [20] 6.31 µM

CN1[C@@H]2CC(OC(=O)[C@H](CO)c3ccccc3)C[C@@H]1[C@H]1O[C@H]12 (stereo partly specified)
inactive: Potency [8] | Potency [9] | Potency [23] | outcome [24] | outcome [25] | Potency [26]

— PubChem BioAssay (NCATS)
